The list is not random: actives were taken first. Their share in the collection is about 11%.
ALDH1A1 block: ALDH1A1 (human) enzyme inhibition | AID 1030 | Potency, µM (top dose mostly 75.3 µM), for the others: top-dose activity, negative = inhibition, most hits filed as inhibitors | Purified ALDH1A1, NADH fluorescence, propionaldehyde substrate | P00352 | hit rate 7.3% among 220,000;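 note: potency is the fitted concentration of half-maximal effect; plate controls were no enzyme wells and a reference inhibitor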
HPGD block: HPGD (human) dehydrogenase inhibition. P15428. purified HPGD, NADH fluorescence kinetic, PGE2 substrate. Potency, µM, for inactives: at the highest dose activity change, negative = inhibition, actives largely listed as inhibitors. hit rate 4.3% among 150,000. AID 894; note: potency is the fitted concentration of half-maximal effect
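20 nM HPGD preincubated 15 min at room temperature with compound in 50 mM Tris-HCl pH 8, 0.01% Tween 20. Started with 1 mM NAD+ and 30 uM prostaglandin E2; NADH fluorescence (360/450 nm) read 5 times over 30-s intervals, last minus first.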
PNC inhibitor: perinucleolar compartment assembly inhibition; PC3M PTB-GFP, PNC prevalence imaging, 16 h; stronger effect = lower value; activity change (PNC), negative = inhibition, % at 10 µM; hit rate 3.1% among 140,000;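 active = readout at or below -70, meaning at least 70% loss of cells showing the perinucleolar compartment, a nuclear body marking cancer cells; inconclusive = readout between -30 and a set limit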;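 note: plate controls were DMSO wells for no effect and camptothecin positive control wells for full effect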
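PC3M cells stably expressing PTB-GFP, 750–1000 cells/well, treated 16 h at 37 °C with compound (23 nl of library stock), in duplicate. After paraformaldehyde fixation and Hoechst stain, imaged at 20x; PNC prevalence scored by image analysis.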
KDM4E inh: inhibitors of human JMJD2E histone demethylase; hit rate 1.6% among 230,000; AID 2147; Potency, µM (highest dose often 57.1 µM), for the others: at the highest dose activity change, negative = inhibition, hits mostly inhibitors; B2RXH2; JMJD2E catalytic domain, FDH-coupled NADH fluorescence (FDH is formaldehyde dehydrogenase);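 note: potency is the fitted concentration of half-maximal effect; 0% = wells with enzyme and -100% = buffer wells without enzyme; nearly all actives have a fitted effect of over 50% in size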
Target sequence (B2RXH2 1-337 limits assumed): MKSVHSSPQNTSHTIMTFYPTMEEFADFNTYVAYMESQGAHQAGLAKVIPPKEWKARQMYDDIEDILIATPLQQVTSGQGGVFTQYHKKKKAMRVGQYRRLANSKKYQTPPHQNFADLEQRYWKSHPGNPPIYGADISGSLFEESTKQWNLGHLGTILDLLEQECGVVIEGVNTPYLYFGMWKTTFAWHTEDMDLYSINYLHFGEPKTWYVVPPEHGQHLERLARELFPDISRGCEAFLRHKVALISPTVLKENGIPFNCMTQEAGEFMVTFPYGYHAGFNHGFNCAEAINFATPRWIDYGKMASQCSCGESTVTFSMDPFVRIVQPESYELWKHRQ
The depositor's hits bear a star; ? = inconclusive; . = no result given; [ ] = remark or other dose. Unless noted, calls come from the whole dose curve; as a rule, active = well fitted inhibition curve with a large enough effect (not every such curve was filed as active); inconclusive = small, poorly fitted or top-dose-only effect, or another doubt; inactive = no such curve, though single readings can be large or run the other way. Unless noted, % is set by controls: 0 for no effect and ±100 for the full control effect.

SMILES | ALDH1A1 block | HPGD block | PNC inhibitor | KDM4E inh
O=C(NC(=S)Nc1ccc(S(=O)(=O)Nc2nccs2)cc1)c1ccccc1 | 32µM* | -6% | ? | -3%
C=CCn1c(SCC(=O)N2CCCCC2)nnc1-c1ccncc1 | -14% | . | . | 0%
CCOC(=O)c1c(C)c(C(=O)N2CCN(C(=O)c3ccco3)CC2)c(C)n1C | 13µM* | -6% | 17 | 7%
CCN(CC)S(=O)(=O)c1ccc(O)c(NC(=O)c2ccc(N3CCOCC3)c([N+](=O)[O-])c2)c1 | 0.71µM* | 32µM* | 28 | 5%
CSc1nnc(-c2cc(Br)ccc2N=Cc2c(C)[nH]n(-c3ccccc3)c2=O)c(=O)[nH]1 | 19µM* | . | . | -9%
Cc1cc(Cl)ccc1NC(=O)CCCN1C(=O)CCC1=O | 4% | 1% | 5 | -7%
Cc1cc(C(=O)CSc2nnc(NCc3ccccc3)s2)c(C)n1C | -6% | 18µM* | -18 | -2%
CCOC(=O)c1c(NC(=O)COC(=O)Cn2c(C)nc3ccccc32)sc2c1CCCC2 | ? | -20% | 19 | -10%
O=C(O)c1ccc(F)c(S(=O)(=O)Nc2cccc(F)c2)c1 | 7% | 0% | . | .
O=C(CN1C(=O)c2ccccc2C1=O)Nc1cccc(S(=O)(=O)Nc2ccccc2Cl)c1 | -15% | -6% | 14 | -5%
O=C(/C=C\NCC(=O)c1ccccc1)c1ccc(F)cc1 | 20µM* | -21% | 56 | -8%
Cc1ccc2c(c1)N(C(=O)NC1CCCCC1)C(C)(C)CC2C (stereo unspecified) | -6% | -12% | 41 | -5%
N#Cc1cn(-c2ccccc2)nc1-c1ccccc1 | 0% | -14% | 26 | -3%
COc1ccc2[nH]cc(CCNc3ncncc3-c3ccc(C(=O)N(C)C)cc3)c2c1 | 7% | . | . | .
COc1ccc(/C=C2\SC(=O)N(CCC(=O)Nc3ccccc3)C2=O)cc1OC | 1% | -21% | 17 | 2%
COC(=O)c1nn(-c2ccc(C)cc2)c2nnc(Cc3ccccc3)c(=O)n12 | ? | -4% | 30 | 6%
CCCCS(=O)(=O)Nc1ccc(Cc2ccncc2)cc1 | 12% | 16µM* | -16 | -3%
Cc1c(N2C(=O)c3ccc4c5c(ccc(c35)C2=O)CC4)c(=O)n(-c2ccccc2)n1C | ? | ? | -92* | ?
Oc1c(Cl)cccc1C=Nc1cc(C(F)(F)F)ccc1N1CCCC1 | 2% | 16µM* | 6 | ?
CCOc1c2ccc(C(=O)NCc3ccc(C)cc3)cc2nn1CC | ? | ? | 77 | ?
CCOC(=O)CC(=O)Nc1ccc(C(=O)OCC)cc1 | -5% | -12% | 2 | 6%
CCOC(=O)N1CCC(NC(=O)CCC(=O)N2CCOc3ccc(Cl)cc32)CC1 | ? | . | . | 3%
Cc1sc2ncn(CC(=O)Nc3cccc(S(N)(=O)=O)c3)c(=O)c2c1-c1ccccc1 | 10% | . | . | 5%
O=C(O)/C=C/C(=O)Nc1ccc(OC(F)(F)F)cc1Br | ? | . | . | -18%
COC(=O)[C@@H](N)Cc1ccc(O)cc1 | 6% | -1% | 7 | 3%
SMILES | ALDH1A1 block | HPGD block | PNC inhibitor | KDM4E inh
CC1(OC(=O)CCc2ccccc2)C(=O)C=C2C=C(c3ccc(C#N)cc3)N(C(CO)CO)C=C2C1=O (stereo unspecified) | 6%[13.5 µM] | -10% | . | 3.5µM*
O=[N+]([O-])c1ccc(NCCCNS(=O)(=O)c2ccccc2)c(Cl)c1 | ? | -4% | -9 | -9%
Cc1ccc(C(=O)CSc2nc3cc(S(=O)(=O)N4CCOCC4)ccc3o2)cc1 | 14µM* | 25µM* | 11 | -11%
CCOc1cc(-c2cc(-c3ccc(N)cc3)nc(N)c2C#N)ccc1O | ? | ? | 66 | ?
O=C(O)c1cccc(NC(=S)N/N=C/c2cccc(O)c2)c1 | -8% | . | . | -5%
CC(C)OC(=O)CN1C(=O)S/C(=C/c2ccc(N3CCCCC3)o2)C1=O | 7.1µM* | -13% | -4 | ?
CCC1C(=O)N=C(SCC(=O)NC2CCCCC2)NC1=O (stereo unspecified) | 25µM* | . | . | -9%
COCCSc1ncnc2c1oc1nc3c(cc12)COC(C)(C)C3 | 6.3µM* | . | . | -18%
COC(=O)Nc1nc(-c2ccccc2)c(C(=O)c2ccc(Cl)cc2)s1 | -4% | -3% | -102* | 6%
C[C@@H](c1ccccc1)N1C(=O)[C@H]2[C@H]3[C@H](O)[C@H](O)C/C(=N/NC(=O)OCc4ccccc4)[C@@H]3CC[C@@H]2C1=O | -6%[13.5 µM] | . | . | .

Bioassay records deposited in PubChem by National Center for Advancing Translational Sciences (NCATS).
